# Source: the supplement of paper PMC8728848
# The full list was thinned out, with the strongest signals kept by preference.
# How the values were obtained:
# Test in all cases: glycan array binding signal (z-score within array); higher = stronger binding
# Settings in all cases: glycan notation: IUPAC condensed, linker removed
# [1] = biological target: Fuc(a1-2)Gal(b1-3)[Fuc(a1-4)]GlcNAc(b1-2)Man(a1-3)[Fuc(a1-2)Gal(b1-3)[Fuc(a1-4)]GlcNAc(b1-2)Man(a1-3)]Man(b1-4)GlcNAc(b1-4)GlcNAc
# Summary of the method: (§1)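 Negative Z-scores can be read as non-binding. The Z-score is calculated within each array and then averaged across arrays of one protein sequence at different concentrations or buffers and across linkers. Arrays, 3228 in all, were curated from the Consortium for Functional Glycomics database and kept only where the protein sequence was available.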
# [2] = biological target: Fuc(a1-2)Gal(b1-3)[Fuc(a1-4)]GlcNAc(b1-2)Man(a1-6)[Fuc(a1-2)Gal(b1-3)[Fuc(a1-4)]GlcNAc(b1-2)Man(a1-3)]Man(b1-4)GlcNAc(b1-4)[Fuc(a1-6)]GlcNAc
# Summary of the method: as §1
# [3] = biological target: Fuc(a1-2)Gal(b1-4)GlcNAc(b1-3)Gal(b1-4)GlcNAc(b1-3)Gal(b1-4)GlcNAc
# Summary of the method: as §1
# [4] = biological target: Fuc(a1-2)Gal(b1-4)[Fuc(a1-3)]GlcNAc(b1-2)Man(a1-3)[Fuc(a1-2)Gal(b1-4)[Fuc(a1-3)]GlcNAc(b1-2)Man(a1-6)]Man(b1-4)GlcNAc(b1-4)[Fuc(a1-6)]GlcNAc
# Summary of the method: as §1
# [5] = biological target: Fuc(a1-2)Gal(b1-4)[Fuc(a1-3)]GlcNAc(b1-3)Gal(b1-4)[Fuc(a1-3)]GlcNAc
# Summary of the method: as §1
# [6] = biological target: Fuc(a1-2)Gal(b1-4)[Fuc(a1-3)]GlcNAc(b1-3)GalNAc
# Summary of the method: as §1
# [7] = biological target: Fuc(a1-2)Gal6S(b1-3)GlcNAc6S
# Summary of the method: as §1
# [8] = biological target: Fuc(a1-2)[Gal(a1-3)]Gal(b1-4)GlcNAc(b1-3)GalNAc
# Summary of the method: as §1
# [9] = biological target: Fuc(a1-2)[Gal(a1-3)]Gal(b1-4)GlcNAc(b1-6)GalNAc
# Summary of the method: as §1
# [10] = biological target: Fuc(a1-2)[GalNAc(a1-3)]Gal(b1-3)GlcNAc(b1-3)GalNAc
# Summary of the method: as §1
# [11] = biological target: Fuc(a1-2)[GalNAc(a1-3)]Gal(b1-4)GlcNAc(b1-3)Gal(b1-4)GlcNAc
# Summary of the method: as §1
# [12] = biological target: Fuc(a1-2)[GalNAc(a1-3)]Gal(b1-4)GlcNAc(b1-3)[Fuc(a1-2)[GalNAc(a1-3)]Gal(b1-4)GlcNAc(b1-6)]GalNAc
# Summary of the method: as §1
# Fuc(b1-3)GlcNAc = biological target: Fuc(b1-3)GlcNAc
# Summary of the method: as §1
# Gal(a1-3)Gal(b1-3)GlcNAc = biological target: Gal(a1-3)Gal(b1-3)GlcNAc
# Summary of the method: as §1
# [13] = biological target: Gal(a1-3)Gal(b1-3)[Fuc(a1-4)]GlcNAc(b1-2)Man(a1-3)[Gal(a1-3)Gal(b1-3)[Fuc(a1-4)]GlcNAc(b1-2)Man(a1-6)]Man(b1-4)GlcNAc(b1-4)GlcNAc
# Summary of the method: as §1
# Gal(a1-3)Gal(b1-4)GlcNAc = biological target: Gal(a1-3)Gal(b1-4)GlcNAc
# Summary of the method: as §1
# [14] = biological target: Gal(a1-4)Gal(b1-4)GlcNAc(b1-3)Gal(b1-4)Glc
# Summary of the method: as §1
# [15] = biological target: Gal(b1-3)Gal(b1-4)GlcNAc(b1-2)Man(a1-3)[Gal(b1-3)Gal(b1-4)GlcNAc(b1-2)Man(a1-6)]Man(b1-4)GlcNAc(b1-4)GlcNAc
# Summary of the method: as §1
# Gal(b1-3)GalNAc = biological target: Gal(b1-3)GalNAc
# Summary of the method: as §1
# [16] = biological target: Gal(b1-3)GalNAc(b1-3)Gal(a1-4)Gal(b1-4)Glc
# Summary of the method: as §1
# Gal(b1-4)Glc6S = biological target: Gal(b1-4)Glc6S
# Summary of the method: as §1
# [17] = biological target: Gal(b1-4)GlcNAc(b1-2)[Gal(b1-4)GlcNAc(b1-4)]Man(a1-3)[GlcNAc(b1-4)][Gal(b1-4)GlcNAc(b1-2)Man(a1-6)]Man(b1-4)GlcNAc(b1-4)GlcNAc
# Summary of the method: as §1
# [18] = biological target: Gal(b1-4)GlcNAc(b1-3)Gal(b1-4)GlcNAc(b1-2)[Gal(b1-4)GlcNAc(b1-3)Gal(b1-4)GlcNAc(b1-6)]Man(a1-6)[Gal(b1-4)GlcNAc(b1-3)Gal(b1-4)GlcNAc(b1-2)Man(a1-3)]Man(b1-4)GlcNAc(b1-4)[Fuc(a1-6)]GlcNAc
# Summary of the method: as §1
# [19] = biological target: Gal(b1-4)GlcNAc(b1-3)Gal(b1-4)GlcNAc(b1-3)Gal(b1-4)GlcNAc(b1-2)[Gal(b1-4)GlcNAc(b1-3)Gal(b1-4)GlcNAc(b1-3)Gal(b1-4)GlcNAc(b1-6)]Man(a1-6)[Gal(b1-4)GlcNAc(b1-3)Gal(b1-4)GlcNAc(b1-3)Gal(b1-4)GlcNAc(b1-2)Man(a1-3)]Man(b1-4)GlcNAc(b1-4)[Fuc(a1-6)]GlcNAc
# Summary of the method: as §1
# [20] = biological target: Gal(b1-4)GlcNAc(b1-3)Gal(b1-4)GlcNAc(b1-3)Gal(b1-4)GlcNAc(b1-3)Gal(b1-4)GlcNAc(b1-3)Gal(b1-4)GlcNAc(b1-2)Man(a1-3)[Gal(b1-4)GlcNAc(b1-3)Gal(b1-4)GlcNAc(b1-3)Gal(b1-4)GlcNAc(b1-3)Gal(b1-4)GlcNAc(b1-3)Gal(b1-4)GlcNAc(b1-2)Man(a1-6)]Man(b1-4)GlcNAc(b1-4)GlcNAc
# Summary of the method: as §1
# [21] = biological target: Gal(b1-4)GlcNAc(b1-3)Gal(b1-4)GlcNAc(b1-6)[Gal(b1-3)]GalNAc
# Summary of the method: as §1
# Gal3S(b1-3)GalNAc = biological target: Gal3S(b1-3)GalNAc
# Summary of the method: as §1
# Gal3S(b1-4)Glc6S = biological target: Gal3S(b1-4)Glc6S
# Summary of the method: as §1
# [22] = biological target: Gal3S(b1-4)[Fuc(a1-3)]GlcNAc
# Summary of the method: as §1
# Gal4S(b1-4)GlcNAc = biological target: Gal4S(b1-4)GlcNAc
# Summary of the method: as §1
binder,measurement,setting,value
"Gal 10 (Homo sapiens), Q05315 (protein) MSLLPVPYTEAASLSTGSTVTIKGRPLVCFLNEPYLQVDFHTEMKEESDIVFHFQVCFGRRVVMNSREYGAWKQQVESKNMPFQDGQEFELSISVLPDKYQVMVNGQSSYTFDHRIKPEAVKMVQVWRDISLTKFNVSYLKR",glycan array binding signal (z-score),[1],0.078
same,glycan array binding signal (z-score),[2],0.81
same,glycan array binding signal (z-score),[3],-0.692
same,glycan array binding signal (z-score),[4],-0.642
same,glycan array binding signal (z-score),[5],-1.35
same,glycan array binding signal (z-score),[6],2.13
same,glycan array binding signal (z-score),[7],0.571
same,glycan array binding signal (z-score),[8],-0.339
same,glycan array binding signal (z-score),[9],1.28
same,glycan array binding signal (z-score),[10],0.64
same,glycan array binding signal (z-score),[11],-0.116
same,glycan array binding signal (z-score),[12],3.88
same,glycan array binding signal (z-score),Fuc(b1-3)GlcNAc,0.585
same,glycan array binding signal (z-score),Gal(a1-3)Gal(b1-3)GlcNAc,-0.317
same,glycan array binding signal (z-score),[13],0.703
same,glycan array binding signal (z-score),Gal(a1-3)Gal(b1-4)GlcNAc,0.105
same,glycan array binding signal (z-score),[14],-0.109
same,glycan array binding signal (z-score),[15],-0.754
same,glycan array binding signal (z-score),Gal(b1-3)GalNAc,0.117
same,glycan array binding signal (z-score),[16],-0.196
same,glycan array binding signal (z-score),Gal(b1-4)Glc6S,-0.347
same,glycan array binding signal (z-score),[17],-0.708
same,glycan array binding signal (z-score),[18],2.23
same,glycan array binding signal (z-score),[19],5.64
same,glycan array binding signal (z-score),[20],3.23
same,glycan array binding signal (z-score),[21],3.3
same,glycan array binding signal (z-score),Gal3S(b1-3)GalNAc,-0.157
same,glycan array binding signal (z-score),Gal3S(b1-4)Glc6S,0.08
same,glycan array binding signal (z-score),[22],-0.495
same,glycan array binding signal (z-score),Gal4S(b1-4)GlcNAc,-0.269
